Most compounds without a hit are left out; they make up all but 4.2% or so of the library.
ssDAF12 agonist: activators of S. stercoralis DAF-12 nuclear receptor; HEK293 ssDAF-12/GRIP1 lit1-tk-luc reporter, luminescence; % of 3 µM dafachronic acid response; activation, % at 6.8 µM; actives 1% (n = 370,000); AID 652126;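 active = activation above the mean over all tested compounds plus 3 SD, cut at about 0.9% in these data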
SMARCA2 activ: increases SMARCA2 function in MMTV reporter cells; MG213 cells, MMTV-luciferase reporter, dexamethasone, overnight; activation, % at 9.1 µM; actives 1% (n = 370,000); AID 652017; in the data active = activation above about 7.8%
hcDAF12 agonist: H. contortus DAF-12 activation, primary screen; HEK293 hcDAF-12 lit1-tk-luc reporter, luminescence; 0% DMSO, 100% Δ7-dafachronic acid; activation, % at 6.8 µM; actives 1.4% (n = 370,000); AID 652067;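 active = activation above the mean of all tested compounds plus 3 SD, cut at about 5.5% in these data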
DAX1 inh: inhibitors of DAX1 repression of SF-1 activated StAR promoter | HEK293T StAR-luciferase reporter, SF-1/DAX-1 repression relief | inhibition, % at 6.8 µM | actives 1.1% (n = 370,000) | AID 652010;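 active = inhibition above the mean over all tested compounds plus 3 SD, cut at about 3.6% in these data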;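 note: higher inhibition means more luminescence from relief of DAX-1 repression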
hgDAF-12 ag: agonists of H. glycines DAF-12 nuclear receptor. actives 1.8% (n = 370,000). HEK293 GAL4-hgDAF12 UAS-luciferase reporter, agonist luminescence; normalized to butyrate control. AID 687014. activation, % at 6.8 µM;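 active = activation above a cutoff set at the mean of all screened compounds plus 3 SD, cut at about 10% in these data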
Of the large screens only hits and unclear results are named; the others gave an inactive call.

O=C(Nc1ccccc1)OCCOc1ccccc1	hgDAF-12 ag 11.8
Cc1cccc2c(C(=O)O)c3cccc(C)c3nc12	ssDAF12 agonist 1.3
Cc1nc(NC(=O)CSc2nnnn2C)sc1C	none
Fc1ccc(-c2ccc3c(n2)CCCN3Cc2ccccn2)cc1	DAX1 inh 3.8
CCOc1ccc(N(CC(=O)Nc2ccc(C)cc2)S(C)(=O)=O)cc1	hgDAF-12 ag 12
CCN(CC)C(=O)c1ccc2c(c1)NC(=O)C(C)(C)O2	none
O=C(NCc1ccc(F)cc1)c1cc(C2CCCCN2C(=O)c2ccc(Cl)cc2)on1 (stereo not drawn)	none
C/C=C/C=C/C(=O)N1C[C@H](C)N(C)C[C@H]1C	none
COc1ccc(NC(=O)c2cc(-c3sc(NC(=O)c4ccccc4)nc3C)n(CCO)n2)cc1	none
C/C(CC(=O)Nc1ccc(N(C)C)cc1)=N\NC(=O)c1ccccn1	none
COc1ccccc1C(=O)Nc1ccc(NC(=O)C2CCCCC2)nc1	none
COc1ccccc1NC(=O)COC(=O)Cc1c[nH]c2ccccc12	hcDAF12 agonist 6.3
COc1ccc2c(=O)c(Oc3ccc(C(=O)O)cc3)c(C(F)(F)F)oc2c1	ssDAF12 agonist 0.9, DAX1 inh 4.2
CC(C)CC(=O)Nc1ccc(-c2cn3ccsc3n2)cc1	hgDAF-12 ag 10.8
CCc1cccc(NC(=O)Cn2ncn3c(cc4ccccc43)c2=O)c1	hcDAF12 agonist 6.4
O=C(CCSCc1ccc(Cl)cc1)NCCC1=CCCCC1	none
O=C(Nc1cccc(Cl)c1)c1csc([C@H]2C[C@H](O)[C@@H](CO)O2)n1	hgDAF-12 ag 11
CC(C)c1ccc(OCC(=O)NC2=NCCS2)cc1	DAX1 inh 3.7
CCOC(=O)NN1C(=O)c2ccccc2NC1(C)C	none
Cc1cc(NC(=O)c2ccccc2Cl)no1	none
Cc1ccc(C)c(NC(=S)Nc2ncccc2C)c1	hgDAF-12 ag 12
COC(=O)C[C@@H]1CC[C@H]2[C@@H](COc3ccc(NC(=O)c4cc(C)on4)cc3C(=O)N2C)O1	none
Cc1ccc2c(c1)c1nc3ccccc3nc1n2C	ssDAF12 agonist 1.9, hcDAF12 agonist 5.9
N/C(=N\NC(=O)c1cccs1)c1cc2ccccc2oc1=O	hgDAF-12 ag 11
CCOc1ccccc1-c1nnc(SCC(=O)NC2CC2)n1CC	ssDAF12 agonist 1.1
O=C(O)c1ccccc1N/N=C/c1c(Sc2nnnn2-c2ccccc2)nc2ccccn2c1=O	none
Cc1cc(N2CCCCC2)nc2ccccc12	none
O=C(CSc1ccc(-c2nc3ccccc3[nH]2)cn1)Nc1ccc(S(=O)(=O)N2CCCC2)cc1	none
COc1ccccc1CNC(=O)CSc1ccsc1[N+](=O)[O-]	hgDAF-12 ag 10.9
CCOC(=O)c1cn2nc(N3CCCC3)ccc2n1	hcDAF12 agonist 6.0
COc1cccc2sc(N(CCCN(C)C)C(=O)c3ccc(S(=O)(=O)N4CCc5ccccc5C4)cc3)nc12	none
O=C1CC(SC2=NCCS2)C(=O)N1c1ccc(Cl)cc1 (stereo not drawn)	ssDAF12 agonist 1.4
c1ccc(NC(c2ccccc2)c2ccncc2)cc1 (stereo not drawn)	ssDAF12 agonist 1.4
COc1ccc(NC(=O)CN(C)C(=O)Cc2ccc(S(=O)(=O)N3CCOCC3)s2)cc1	DAX1 inh 4.4
NC(=O)c1c(N)[nH]c(C(=O)c2ccccc2)c1-c1ccccn1	none (no result: SMARCA2 activ, DAX1 inh)
CCc1ccc2nc(NC(=O)Cn3cnc4ccccc4c3=O)sc2c1	ssDAF12 agonist 1.2
CC(C)(C)CN1CCN(Cc2cc3ccccc3[nH]2)CC1CCO (stereo not drawn)	hcDAF12 agonist 6.3
COc1cc(/C=N/Nc2snc(SC)c2C#N)cc(OC)c1OC	none
COC(=O)c1sc2nc(CSc3nc4ccc(C)cc4[nH]3)[nH]c(=O)c2c1C	hcDAF12 agonist 6.1
C[N+]1(CCC(=O)c2ccccc2)CCCCC1	ssDAF12 agonist 1.7
COCCCNC(=S)NC(=O)c1ccc(C)cc1	hcDAF12 agonist 6.2, hgDAF-12 ag 13.0
c1ccc(SCc2nc(-c3ccncc3)no2)cc1	hcDAF12 agonist 5.6
Cc1ccc(C)c(N(CC(=O)Nc2ccc(-c3nc4ccc(C)cc4s3)cc2)S(C)(=O)=O)c1	ssDAF12 agonist 1.6
Cc1cccc2sc(N(CCCN(C)C)C(=O)c3ccco3)nc12	none
Cn1cccc1C(=O)OCC(=O)NC1CCS(=O)(=O)C1 (stereo not drawn)	ssDAF12 agonist 2.5
Cc1ccc2sc(NNC(=O)c3cc(=O)c4ccccc4o3)nc2c1C	none
COc1ccc(Cc2nc(-c3ccc(-n4cccc4)cc3)no2)cc1	none
C[C@H](O)[C@@H]1C(=O)N2CCc3ccc(N4CCN(C)CC4)cc3[C@@H]2C[C@@H]1N(C)C(=O)NC1CCCCC1	SMARCA2 activ 7.9
COC(=O)C1=C(C)N(C)C(=NCc2cc(OC)c(OC)c(OC)c2)NC1c1ccc(Cl)cc1 (stereo not drawn)	none
S=C(NCCc1ccccc1)Nc1ccc(Cl)cc1	hgDAF-12 ag 10.8
COc1ccc(NC(=O)Nc2ccccn2)cc1OC	ssDAF12 agonist 1.5
COC(=O)C[C@H]1N(S(=O)(=O)c2ccc(C)cc2)C(C(C)C)CC1(C(=O)OC)C(=O)OC (stereo partly drawn)	none
S=C(SCc1cc(Cl)cc2c1OCOC2)N1CCSCC1	none
C[C@H]1COc2cc(N3CCCC3)ccc2S(=O)(=O)N1C	none
Cc1cc(C)c(C(=O)c2cccs2)c(C)c1	none
CC(C)OCCCn1c(-c2ccco2)nc2nc3ccccc3nc21	SMARCA2 activ 7.9
COc1cc(/C=N/OCC(=O)NC2CCCCC2C)ccc1OCc1ccc(Cl)cc1 (stereo not drawn)	DAX1 inh 4.2, hgDAF-12 ag 11.4
CCn1c(SCC(=O)c2c[nH]c3ccccc23)nc2cc(S(=O)(=O)N3CCOCC3)ccc21	hcDAF12 agonist 5.6
Oc1[nH]c2ccccc2c1C=NCC1CCCO1 (stereo not drawn)	hcDAF12 agonist 6.5
Cc1ccc(NC(=O)[C@H](C)NC(=O)C2CCN(C(=O)[C@@H](N)CC(C)C)CC2)cc1	hcDAF12 agonist 6.0
O=C1CC(NS(=O)(=O)c2cccnc2)CN1c1ccc(F)cc1 (stereo not drawn)	DAX1 inh 3.9
OCCc1ccc(NCCc2cccs2)cc1	hgDAF-12 ag 11
O=C1C(=NO)CCc2ccccc21	ssDAF12 agonist 1.3
Oc1ccccc1-c1n[nH]c(=S)n1Cc1ccccc1	ssDAF12 agonist 1.5
C/C(CC(=O)Nc1ccccn1)=N\NC(=O)C(=O)Nc1cccc(C)c1	none
CN(C)c1ccc(/C=N/NC(=O)c2ccccc2Cl)cc1	none

Source: PubChem BioAssay (The Scripps Research Institute Molecular Screening Center)
